Compound activity deposited in PubChem BioAssay by National Center for Advancing Translational Sciences (NCATS).
A selection: hits, their analogues and other compounds. The true share with any hit is near 19%.
DT40 TDP1 no CPT = qHTS for Inhibitors of human tyrosyl-DNA phosphodiesterase 1 (TDP1): qHTS in cells in absence of CPT; actives 15% (n = 420,000); DT40 Tdp1-/- hTDP1 cells, no CPT, ATP luminescence, 48 h; Potency, µM (top dose mostly 46.2 µM), inactives show at the top dose activity change, negative = growth inhibition, usual class: inhibitors; note: potency is the fitted concentration of half-maximal effect; nearly all actives have a fitted effect of over 55% in size
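Compound effects on proliferation are scored in DT40 Tdp1-/-;hTDP1 cells in the absence of CPT. ATP levels (CellTiter-Glo luminescence) are recorded after a ≥48 hr, 37 °C incubation.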
ELG1 repair inh = qHTS screen for small molecules that inhibit ELG1-dependent DNA repair in human embryonic kidney (HEK293T) cells expressing luciferase-tagged ELG1. Potency, µM (highest dose often 46.1 µM), for inactives: at the highest dose activity change, negative = inhibition, usual class: inhibitors. HEK293T ELG1-luciferase reporter, luminescence, 16 h; DNA damage induced by 5-fluorouridine. actives 2.3% (n = 330,000); note: potency is the fitted concentration of half-maximal effect; nearly all actives have a fitted effect of over 55% in size
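Cells (2,000 per well) received 5-fluorouridine plus test compound or DMSO and were incubated 16 hr at 37 °C, 5% CO2. Luciferase activity was read by luminescence 30 min after ONE-Glo addition; signal suppression marked inhibition of damage-induced ELG1 function.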
TDP1 block = qHTS Assay for Inhibitors of Tyrosyl-DNA Phosphodiesterase (TDP1). Tyrosyl-DNA phosphodiesterase 1 (Homo sapiens), Q9NUW8. AID 485290, 2010. actives 0.28% (n = 350,000). recombinant TDP1, AlphaScreen DNA substrate cleavage. Potency, µM (highest dose often 130 µM), inactives show top-dose activity change, negative = inhibition, usual class: inhibitors; note: potency is the fitted concentration of half-maximal effect; nearly all actives have a fitted effect of over 40% in size
Target sequence (Q9NUW8 whole entry, looked up): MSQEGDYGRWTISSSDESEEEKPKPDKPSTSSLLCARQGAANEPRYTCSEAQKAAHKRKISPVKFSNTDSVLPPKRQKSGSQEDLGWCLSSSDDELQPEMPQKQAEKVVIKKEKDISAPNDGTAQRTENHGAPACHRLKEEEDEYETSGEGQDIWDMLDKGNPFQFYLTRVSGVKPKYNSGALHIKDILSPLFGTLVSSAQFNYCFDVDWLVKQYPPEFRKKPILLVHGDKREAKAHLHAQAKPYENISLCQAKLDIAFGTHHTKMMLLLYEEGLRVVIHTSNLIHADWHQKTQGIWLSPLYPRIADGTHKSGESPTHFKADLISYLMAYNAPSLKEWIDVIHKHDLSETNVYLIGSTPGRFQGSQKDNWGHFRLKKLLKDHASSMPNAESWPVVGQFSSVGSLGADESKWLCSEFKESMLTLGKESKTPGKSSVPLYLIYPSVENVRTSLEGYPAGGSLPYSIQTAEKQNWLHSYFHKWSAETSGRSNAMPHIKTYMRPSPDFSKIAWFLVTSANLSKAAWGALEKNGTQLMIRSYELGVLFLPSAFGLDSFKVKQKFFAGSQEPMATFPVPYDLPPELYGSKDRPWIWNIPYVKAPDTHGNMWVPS
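Steps: enzyme plus compound, 15 min RT; add biotin/phosphotyrosine-FITC oligonucleotide (15 nM final), react 5 min; add donor/acceptor beads (10 ug/ml final), 10 min; read AlphaScreen. Tdp1 at 1 nM final.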
Giardia killer = Small Molecules that selectively kill Giardia lamblia: qHTS | Giardia lamblia trophozoite viability | activity change, % at 7.66 µM, hits read low | actives 0.15% (n = 340,000) | AID 540267, 2011; in the data active = activity change below about -80%; inconclusive = between about -30% and that limit;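 note: parasites exposed to compound for two days anaerobically before the ATP read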
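Anaerobic 48 hrs incubation at 37 deg C of 100 trophozoites/well with test compounds; ATPLite 1-Step luminescence, 15-30 min RT, reports cellular ATP as viability.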
IL-1B inflam inh = qHTS for Inhibitors of Inflammasome Signaling: IL-1-beta AlphaLISA Primary Screen. THP-1 LPS/ATP IL-1B secretion, AlphaLISA, 16 h; stronger effect = lower value. activity change, % at 57.5 µM. actives 4.7% (n = 360,000); in the data active = activity change below about -50%; inconclusive = mostly about -30% to -49%
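THP-1 cells pretreated 1 hr with compounds (up to 57.5 uM final), then stimulated with LPS (250 ng/mL final) plus ATP (1.25 mM final); secreted IL-1B measured by AlphaLISA after 16 hr, decreased signal indicating inhibition.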
TDP1 cell CPT = qHTS for Inhibitors of human tyrosyl-DNA phosphodiesterase 1 (TDP1): qHTS in cells in presence of CPT | actives 12% (n = 420,000) | chicken DT40 Tdp1-/-;hTDP1 cells + 20 nM CPT, ATP luminescence, 48 h | Potency, µM (series often up to 46.2 µM), for the others: at the top dose activity change, negative = growth inhibition, usual class: inhibitors; note: potency is the fitted concentration of half-maximal effect; nearly all actives have a fitted effect of over 55% in size
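Chicken DT40 Tdp1-/- cells stably complemented with human TDP1 were seeded at 400 cells/well in medium containing 20 nM camptothecin, exposed to pin-transferred compounds, and grown at 37 °C for at least 48 hr. Viability was read as ATP luminescence.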
* = called active by the depositor; ? = inconclusive; . = no result given; [ ] = remark or other dose. Unless noted, calls come from the whole dose curve; as a rule, active = well fitted curve in the direction sought with a large enough effect; inconclusive = small, poorly fitted or top-dose-only effect, or another doubt; inactive = no such curve, though single readings can be large; an effect the other way counts as inactive or inconclusive. % is set by controls: 0 for no effect and ±100 for the full control effect.

SMILES	DT40 TDP1 no CPT	ELG1 repair inh	TDP1 block	Giardia killer	IL-1B inflam inh	TDP1 cell CPT
CCN(CC(=O)Nc1ccc(NC(C)=O)cc1)C(=O)/C=C/c1ccc2c(c1)OCO2	-16.9%	?	.	-12.6	-1.4	-26.5%
CCCCN(C)CCN1C(=O)C2C(C(=O)Nc3ccc(C)cc3)C3C=CC2(O3)C1C(=O)NC1CCCCC1 (centres undefined)	-22.3%	20.7%	5.5%	1.4	-53.9*	0.5%
CC1CCC(C(C)C)C(OC(=O)Cn2c(-c3ccc(Cl)cc3)[n+](C)c3ccccc32)C1 (centres undefined)	2.06µM*	?	.	5.3	-90.7*	2.31µM*
COc1ccc(-n2nnnc2C(c2ccccc2OC(F)(F)F)N2CCN(C/C=C/c3ccccc3)CC2)cc1 (centres undefined)	16.4µM*	.	.	.	-10.1	23.1µM*
O=C(CN1C(=O)/C(=C2\SC(=S)N(C3CCS(=O)(=O)C3)C2=O)c2ccccc21)Nc1ccc(F)cc1 (centres undefined)	?	-3.6%	2.6%	23.2	.	6.51µM*
Cc1cccc(N(CC(=O)Nc2ccc(Br)cc2)S(C)(=O)=O)c1C	20.6µM*	.	4.7%	.	.	?
COC(=O)c1ccccc1NC(=O)C1COc2ccccc2O1 (centres undefined)	-16.1%	19.9%	.	-12.3	2.0	1.9%
Cc1ccccc1NC(=O)c1cc2c(C)nc3ccccc3c2o1	23.1µM*	?	0.0%	-3.8	-17.2	?
CCOc1ccc(CCNC(=O)c2ccc(CSCc3ccccc3C)o2)cc1OCC	16.4µM*	.	5.2%	.	.	16.4µM*
C/C=C(\C)C(=O)NCCN1C2=NC[C@@H](Cc3ccccc3)N2C[C@@H]1Cc1ccc(OC)cc1	-29.5%	.	.	-11.8	-10.5	-26.1%
O=C(CN1C(=O)S/C(=C/c2cccs2)C1=O)N1CCCC1	3.3%	?	0.1%	13.5	-0.4	-3.0%
C[C@H](CO)N1C[C@H](C)[C@@H](CN(C)C(=O)Nc2ccccc2)Oc2c(NC(=O)Nc3ccc4c(c3)OCO4)cccc2C1=O	?	?	1.0%	6.0	0.6	13µM*
Cc1ccc2nc(N3CCN(C=O)CC3)nc(-c3ccccc3)c2c1	-18.7%	?	-4.9%	-2.1	-24.3	?
CCC(/C=C/C(C)C1CCC2C3CC=C4CC(O)CC[C@@]4(C)C3CC[C@@]12C)C(C)C (some centres undefined)	-1.3%	.	1.8%	.	.	-18.1%
Cc1nn(-c2ccc3ccccc3c2)c(=O)c2ccccc12	16.4µM*	?	0.0%	-12.5	44.4	?
C/C(=N\NC(=O)c1nn(C)c(C)c1Br)c1cccc(NC(=O)c2ccc(F)cc2)c1	16.4µM*	?	3.2%	0.0	0.0	?
COc1cc(CNC(=O)CSCc2nc3cccnc3n2C2CCCCC2)cc(OC)c1OC	?	.	3.3%	.	.	?
CC1CN(c2nc3c(c(=O)n(C)c(=O)n3C)n2Cc2c(F)cccc2Cl)CC(C)O1 (centres undefined)	?	-4.1%	2.1%	4.9	-22.0	-31.6%
CCNc1ncc2nc(-c3ccc(OC)cc3)c(=O)n(CCC#N)c2n1	6.4%	.	.	.	.	14.9%
C(=C\c1ccccc1)/CN1CCN(C(c2ccnc3ccccc23)c2nnnn2-c2ccc3c(c2)OCCO3)CC1 (centres undefined)	20.6µM*	.	.	.	-0.1	16.4µM*
O=C1c2[nH]nc(-c3ccccc3O)c2C(c2ccc(F)cc2)N1Cc1ccco1 (centres undefined)	16.4µM*	0.0%	12.6%	-16.4	-20.4	18.4µM*
COCCNc1cc(C)nc2c(-c3ccccc3OC)c(C)nn12	-11.4%	0.8%	2.6%	7.4	28.9	-3.9%
